Where “and” joins values, the source holds several entries; their conditions need not be identical. Equal entries are not always repeated. Structures can show the parent of a compound that is named as a salt.
Experiments:
Assay in all cases: cell viability relative to vehicle control; higher = less cytotoxic
Settings in all cases: 10 µM
K562 = system: K562
Summary of the method: (§1)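 CRISPR-edited SRSF2 P95 mutant and isogenic wild-type clones of four leukaemia lines were screened against Selleck bioactive, kinase and epigenetic probe libraries, with identity-inconsistent compounds removed. Compounds were acoustically dispensed into 384-well plates at a single 10 µM dose, with 2000 cells in 50 µL medium per well. After 48 h, supernatant was removed and CellTiter-Glo luminescence was read. Viability was expressed as percent of the on-plate DMSO vehicle control, analysed in Genedata Screener.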

MARIMO = system: MARIMO
Summary of the method: as §1

MOLM14 = system: MOLM14
Summary of the method: as §1

OCI-AML2 = system: OCI-AML2
Summary of the method: as §1

SMILES	cell viability (K562; SRSF2 genotype: SRSF2 P95H/wt)	cell viability (K562; SRSF2 genotype: SRSF2 wt/wt)	cell viability (MARIMO; SRSF2 genotype: SRSF2 P95H/wt)	cell viability (MARIMO; SRSF2 genotype: SRSF2 wt/wt)	cell viability (MOLM14; SRSF2 genotype: SRSF2 P95H/wt)	cell viability (MOLM14; SRSF2 genotype: SRSF2 wt/wt)	cell viability (OCI-AML2; SRSF2 genotype: P95H/wt)	cell viability (OCI-AML2; SRSF2 genotype: wt/wt)
COc1ccc2[nH]c(=O)oc2c1 [Coixol]	94.8% and 103%	95%	97.8%	96.3%	103%	98.2%	102%	93.9%
C#CCN[C@@H]1CCc2ccccc21 [Rasagiline mesylate]	98% and 105%	101%	105%	106%	99.4%	104%	108%	107%
Clc1ccc(C(c2ccccc2Cl)C(Cl)Cl)cc1 (stereo not given) [Mitotane]	91.2% and 89.1%	87.6%	83%	106%	90.8%	84.8%	93.7%	107%
COc1cc2ncnc(Nc3cccc(Cl)c3)c2cc1OC [AG-1478 (Tyrphostin AG-1478)]	75% and 83.2%	76.4%	81.7%	90%	59.7%	67.6%	58%	62.2%
Cc1ccccc1N=Nc1ccc(NC(=O)c2ccnn2C)c(C)c1	84.3% and 77.9%	88%	82.3%	87.2%	102%	95%	73.1%	74.5%
COc1cccc(OC)c1C(=O)OCc1cc(O)ccc1O[C@@H]1O[C@H](CO)[C@@H](O)[C@H](O)[C@H]1O [Curculigoside]	101% and 106%	106%	110%	104%	105%	105%	115%	109%
O=C(CNc1ccc2ccccc2c1)N/N=C/c1cc(Br)c(O)c(Br)c1O	81.1% and 82.1%	72.8%	50.8%	65.4%	62.3%	51.7%	49.8%	58.5%
O=C(Nc1nccs1)C(c1cc(F)ccc1O)N1Cc2ccccc2C1=O (stereo not given)	103% and 94.9%	96.6%	94.6%	105%	98%	97.6%	93.9%	100%
CC(=O)Nc1nc2c(Oc3cc(-c4ccc(C(F)(F)F)cc4)ncn3)cccc2s1	99.6% and 93%	88%	93.3%	103%	95.9%	97.7%	90.6%	88.9%
O=NO [Sodium Nitrite]	107% and 104%	95.9%	99.9%	99.4%	96.4%	101%	97.8%	99.5%
COc1cc2c(cc1OC)[C@@H]1Cc3ccc(OC)c(OC)c3CN1CC2 [Rotundine]	87.8% and 98.4%	101%	98.2%	91.1%	94%	95.2%	95.1%	90.4%
CC(C)Cc1ccc([C@@H](C)C(=O)NS(C)(=O)=O)cc1 [Reparixin (Repertaxin)]	102% and 97.5%	98.4%	97.6%	99.2%	95.7%	98.4%	93.3%	105%
CCOC(=O)OC(C)OC1=C(C(=O)Nc2ccccn2)N(C)S(=O)(=O)c2ccccc21 (stereo not given) [Ampiroxicam]	96.8% and 104%	92.4%	101%	95.9%	93%	95.9%	104%	96%
N#Cc1c(NC(=O)c2cccc3ccccc23)sc2c1CCCC2 [JNK inhibitor IX]	16.2% and 37.1%	34.9%	6.04%	9.03%	14.5%	3.68%	8.78%	12.3%
O=c1ccc2ccc(OCCCCN3CCN(c4cccc5sccc45)CC3)cc2[nH]1 [Brexpiprazole]	37.4% and 28.9%	60.1%	43.1%	39.2%	33%	23.4%	15.4%	21.6%
CN(C)CCC(c1ccc(Cl)cc1)c1ccccn1 (stereo not given) [Chlorpheniramine Maleate]	100% and 106%	98.2%	91.4%	105%	94.7%	101%	99.4%	99.1%
NCCOc1ccc(Cl)cc1C(=O)Nc1ccc([N+](=O)[O-])cc1Cl	29.7% and 24.1%	23.4%	35.4%	37.5%	21.3%	14.6%	4.88%	14.7%
NC(=O)N1c2ccccc2C=Cc2ccccc21 [Carbamazepine (Carbatrol)]	95.3% and 86.7%	90.3%	81.3%	97.6%	88.3%	87.9%	92%	104%
Cc1ccc(C(=O)Nc2ccc(CN3CCN(C)CC3)c(C(F)(F)F)c2)cc1C#Cc1cnc2[nH]ncc2c1 [GZD824 Dimesylate]	0.41% and 0.25%	0.26%	0.31%	0.33%	0.15%	0.17%	0.16%	0.2%
Cc1c(C(=O)Nc2ccc(N3CCC(N4CCOCC4)CC3)c(C#N)c2)cnn1-c1ccc(Cl)cc1	8.99% and 14.7%	47.6%	6.27%	12.2%	11%	1.97%	8.8%	11.4%

SMILES	cell viability (K562; SRSF2 genotype: SRSF2 P95H/wt)	cell viability (K562; SRSF2 genotype: SRSF2 wt/wt)	cell viability (MARIMO; SRSF2 genotype: SRSF2 P95H/wt)	cell viability (MARIMO; SRSF2 genotype: SRSF2 wt/wt)	cell viability (MOLM14; SRSF2 genotype: SRSF2 P95H/wt)	cell viability (MOLM14; SRSF2 genotype: SRSF2 wt/wt)	cell viability (OCI-AML2; SRSF2 genotype: P95H/wt)	cell viability (OCI-AML2; SRSF2 genotype: wt/wt)
Nc1nc(Cl)nc2c1ncn2[C@H]1C[C@H](O)[C@@H](CO)O1 [Cladribine]	94.3% and 104%	101%	12.2%	8.19%	2.38%	0.54%	4.93%	4.28%
OCc1ccccc1O[C@@H]1O[C@H](CO)[C@@H](O)[C@H](O)[C@H]1O [Salicin (Salicoside, Salicine)]	101% and 103%	110%	103%	106%	99.7%	104%	105%	112%
CCCCOCc1ccc(O)c(OC)c1 [Vanillyl Butyl Ether]	98.9% and 92.9%	101%	97.6%	106%	98.8%	101%	93.1%	109%
C[C@@H]1CC[C@H]2C(C)(C)[C@H]3C[C@@]12CC[C@@]3(C)O [Cedrol]	106% and 97.2%	96.6%	103%	107%	104%	104%	98.2%	112%
COc1ccc2[nH]c([S@@+]([O-])Cc3ncc(C)c(OC)c3C)nc2c1 [Esomeprazole sodium]	98.5% and 100%	94.4%	98.8%	99.8%	97.4%	90.9%	96%	91.8%
CCC1(c2ccccc2)C(=O)NCNC1=O [Primidone (Mysoline)]	113% and 104%	107%	106%	114%	102%	107%	98%	110%
Nc1nc(NCCNc2ncc(-n3ccnc3)c(-c3ccc(Cl)cc3Cl)n2)ccc1[N+](=O)[O-]	110% and 106%	99.1%	125%	132%	109%	115%	131%	148%
CC1(C)[C@@H](O[C@H]2O[C@H](C(=O)O)[C@@H](O)[C@H](O)[C@H]2O[C@@H]2O[C@H](C(=O)O)[C@@H](O)[C@H](O)[C@H]2O)CC[C@]2(C)[C@H]3C(=O)C=C4[C@@H]5C[C@@](C)(C(=O)O)CC[C@]5(C)CC[C@@]4(C)[C@]3(C)CC[C@@H]12 [Ammonium Glycyrrhizate]	97.4% and 102%	99.3%	101%	101%	106%	98.9%	106%	99%
CC(C)NCC(O)c1ccc(NS(C)(=O)=O)cc1 (stereo not given) [Sotalol HCl]	106% and 102%	95.7%	101%	109%	104%	102%	106%	102%
Cc1cc(O)c2c(c1)C(=O)c1cccc(O)c1C2=O [Chrysophanic acid (Chrysophanol)]	100% and 95.6%	100%	96.9%	95.8%	114%	106%	89.2%	83%
OC(c1cc(C(F)(F)F)nc2c(C(F)(F)F)cccc12)C1CCCCN1 (stereo not given) [Mefloquine HCl]	0.97% and 1.02%	0.97%	0.56%	0.87%	0.48%	0.44%	0.35%	1.68%
C[C@H]1[C@H](C)CC[C@]2(C(=O)O[C@@H]3O[C@H](CO[C@@H]4O[C@H](CO)[C@@H](O[C@@H]5O[C@H](C)[C@H](O)[C@@H](O)[C@H]5O)[C@H](O)[C@H]4O)[C@@H](O)[C@H](O)[C@H]3O)CC[C@]3(C)C(=CC[C@@H]4[C@@]5(C)C[C@@H](O)[C@H](O)[C@@](C)(CO)[C@@H]5CC[C@]43C)[C@H]12 [Asiaticoside]	102% and 105%	101%	103%	99.2%	103%	103%	98.7%	106%
COCCOc1nc(-c2ccc(Cl)c(Cl)c2)n(-c2ccc(NC(=O)CCl)cc2)n1 [MI-2 (MALT1 inhibitor)]	16% and 8.54%	6.61%	0.5%	0.7%	0.48%	0.53%	0.42%	0.46%
O=C(Nc1ccc(OC(F)(F)Cl)cc1)c1cnc(N2CC[C@@H](O)C2)c(-c2cc[nH]n2)c1 [Asciminib (ABL001)]	12.7% and 19%	17.1%	68.4%	64.5%	92%	87.7%	41.2%	55%
CN[C@@H](C)C(=O)N[C@H](C(=O)N1CCC[C@H]1C(=O)N[C@H](C(=O)NCCCCCCNC(=O)[C@@H](NC(=O)[C@@H]1CCCN1C(=O)[C@@H](NC(=O)[C@H](C)NC)C1CCCCC1)C(c1ccccc1)c1ccccc1)C(c1ccccc1)c1ccccc1)C1CCCCC1	0.93% and 3.98%	3.06%	29.5%	8.11%	0.7%	0.53%	4.1%	9.14%
Clc1ccc(COC(Cn2ccnc2)c2ccc(Cl)cc2Cl)c(Cl)c1 (stereo not given) [Miconazole (Monistat)]	65.6% and 81%	62.2%	61.1%	73%	67.2%	54.8%	65.5%	54.4%
Cc1nn(C)c2c1C(c1ccc(C(F)(F)F)cc1)C(C#N)=C(N)O2 (stereo not given)	101% and 106%	111%	99.5%	95%	103%	102%	112%	121%
O=CO [Formate]	101% and 91.4%	99%	97.5%	104%	102%	106%	96.7%	96%
O=C(O)C(S)=Cc1c[nH]c2ccc(F)cc12	95.6% and 105%	97%	109%	109%	85.2%	98.3%	106%	103%
CC(C(=O)O)C(=O)O [Methylmalonate]	102%	100%	98.2%	110%	97%	103%	90.5%	107%

— the supplement of paper PMC10981050
